Reference: PubChem BioAssay (NCATS)
Records with an inconclusive call do not appear. Activity calls are given as the source filed them. Unless noted, the call rests on the fitted dose curve; in most records, active means well fitted curve in either direction with a large enough effect (not every such curve was filed as active); inconclusive means small, poorly fitted or top-dose-only effect, or another doubt; inactive means flat fitted curve, though single readings scatter.

Key:
[1] = AP1 Signaling Pathway (AID 357); settings: ME-180 AP-1-bla reporter, EGF-induced, beta-lactamase ratio, 5 h; at 17.2 µM (top of the series) unless noted;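 further: ME-180 reporter cells stimulated with EGF at its EC50 level; on the % scale 0 is the no-effect control and ±100 the full control effect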
Procedure, shortened: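 A ratiometric CCF4 readout (405 nm excitation; 460 and 530 nm emission) quantified AP-1-driven beta-lactamase in ME-180 cells after 5 h with compound and EC50 EGF; AC50 values were derived for activators and inhibitors.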

[2] = NFAT Signaling Pathway (AID 444); settings: Jurkat NFAT-bla M1, carbachol, beta-lactamase ratio, 5 h; at 17.2 µM (top of the series) unless noted;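 further: carbachol stimulus at about its EC50 of 1 µM final; on the % scale 0 is the no-effect control and ±100 the full control effect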
Procedure, shortened: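 Read-out: CCF4 FRET ratio (460 nm/530 nm) after 1 h RT dye loading, used for %activity and AC50 from titration series. Cells: Jurkat NFAT-β-lactamase/M1 line, treated with compound plus 1 uM carbachol for 5 h, 37 °C.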

[3] = Stat Signaling Pathway (AID 446);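 further: ME-180 cervical cancer cells given 40 pM IL-6 alongside compound; SIE-controlled beta-lactamase reporter measured as 460/530 nm FRET emission ratio; on the % scale 0 is the no-effect control and ±100 the full control effect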
Procedure, shortened: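 Reporter line: ME-180 cervical carcinoma, SIE-beta-lactamase. Treatment: compound with 40 pM IL-6, 5 hrs, 37 C, in low-serum OPTI-MEM with 10 mM HEPES pH 7.3. Detection: 460/530 nm fluorescence.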

[4] = target: Glucocorticoid receptor (Homo sapiens) (UniProt P04150); assay: GR-GFP Redistribution (AID 450;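 active means compounds whose dose series gives a full or clear partial fitted curve of increased nuclear translocation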; further: potency means the concentration at half of the fitted maximal effect); settings: U2OS GR-GFP nuclear translocation, laser cytometry, 2 h
Chain of Glucocorticoid receptor (Homo sapiens) (P04150 whole entry, looked up, the tested form may be a part): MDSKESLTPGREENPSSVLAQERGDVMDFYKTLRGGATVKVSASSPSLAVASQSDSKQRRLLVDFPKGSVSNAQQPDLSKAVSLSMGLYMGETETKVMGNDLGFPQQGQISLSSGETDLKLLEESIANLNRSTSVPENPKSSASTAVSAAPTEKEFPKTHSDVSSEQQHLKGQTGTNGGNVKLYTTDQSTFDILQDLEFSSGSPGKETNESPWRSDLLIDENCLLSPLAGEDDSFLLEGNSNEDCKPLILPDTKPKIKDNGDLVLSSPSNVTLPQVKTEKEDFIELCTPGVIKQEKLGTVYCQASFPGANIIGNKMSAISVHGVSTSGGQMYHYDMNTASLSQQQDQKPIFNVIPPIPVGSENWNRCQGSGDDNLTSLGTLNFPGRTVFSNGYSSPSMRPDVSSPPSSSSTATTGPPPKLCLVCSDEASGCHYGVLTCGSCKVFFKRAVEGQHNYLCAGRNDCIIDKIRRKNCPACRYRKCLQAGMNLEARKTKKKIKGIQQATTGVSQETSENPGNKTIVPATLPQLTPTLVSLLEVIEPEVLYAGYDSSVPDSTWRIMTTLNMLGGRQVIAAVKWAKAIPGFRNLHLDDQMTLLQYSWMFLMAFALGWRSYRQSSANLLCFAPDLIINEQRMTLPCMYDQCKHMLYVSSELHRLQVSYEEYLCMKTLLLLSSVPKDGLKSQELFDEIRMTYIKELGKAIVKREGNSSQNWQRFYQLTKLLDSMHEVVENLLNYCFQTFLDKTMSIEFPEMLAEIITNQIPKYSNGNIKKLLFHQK

[5] = target: Glucocorticoid receptor (Homo sapiens) (UniProt P04150); assay: GR-EFC Redistribution (AID 451; calls by dose curve; further: potency means the concentration at half of the fitted maximal effect); settings: CHO-K1 GR-EFC translocation, beta-gal luminescence, 2 h
Procedure, shortened: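 Translocation of GR-ED fusion to nuclear EA restores b-gal, read by luminescence after 1 h room-temperature detection. Engineered CHO-K1 biosensor cells, 1,000/well, exposed 2 h at 37 C to titrations up to 46 uM final.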

[6] = target: Mitogen-activated protein kinase 10 (Mus musculus) (UniProt Q61831); assay: JNK3 AlphaScreen Assay (AID 530);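 further: kinase came from lysate of stimulated human HepG2 cells; signal reports phosphorylation of biotinylated GST-cJun 1-79 at Ser73 with 10 µM ATP; on the % scale 0 is the no-effect control and ±100 the full control effect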
Procedure, shortened: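 Room-temperature AlphaScreen kinase assay; pre-activated HepG2 lysate as JNK3 source, biotin-GST-cJun(1-79) substrate, 10 uM ATP, compound 15 min preincubation.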

[7] = target: 3',5'-cyclic-AMP phosphodiesterase 4B (Homo sapiens) (UniProt Q07343); assay: qHTS Assay for Inhibitors of PDE-IV (AID 607; active means well fitted activation curve with a large enough effect in the main read-out, with a control signal flat, not every such curve was filed as active; further: % of control where 0% means no effect)
Chain of 3',5'-cyclic-AMP phosphodiesterase 4B (Homo sapiens) (Q07343 whole entry, looked up): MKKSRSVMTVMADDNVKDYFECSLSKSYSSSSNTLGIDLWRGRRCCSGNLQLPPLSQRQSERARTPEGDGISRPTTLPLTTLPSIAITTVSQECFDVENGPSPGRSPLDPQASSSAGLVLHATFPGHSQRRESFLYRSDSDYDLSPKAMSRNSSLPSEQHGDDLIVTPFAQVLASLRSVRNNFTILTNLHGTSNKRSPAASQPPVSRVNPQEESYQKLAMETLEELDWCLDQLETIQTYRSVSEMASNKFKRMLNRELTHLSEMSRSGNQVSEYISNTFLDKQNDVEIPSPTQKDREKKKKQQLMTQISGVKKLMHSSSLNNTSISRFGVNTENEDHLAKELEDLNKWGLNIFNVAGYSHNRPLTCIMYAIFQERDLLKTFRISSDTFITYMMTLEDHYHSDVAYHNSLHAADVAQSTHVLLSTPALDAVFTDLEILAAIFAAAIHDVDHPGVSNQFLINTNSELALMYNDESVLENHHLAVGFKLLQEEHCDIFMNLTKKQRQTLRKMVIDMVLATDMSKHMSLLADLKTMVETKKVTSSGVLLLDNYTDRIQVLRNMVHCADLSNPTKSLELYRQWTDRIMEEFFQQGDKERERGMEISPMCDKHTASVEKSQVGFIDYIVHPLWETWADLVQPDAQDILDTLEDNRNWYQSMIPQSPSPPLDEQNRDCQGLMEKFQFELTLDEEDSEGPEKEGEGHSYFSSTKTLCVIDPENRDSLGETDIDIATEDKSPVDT
Procedure, shortened: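 Cell-based read-out of cAMP via a modified cyclic nucleotide-gated channel and membrane potential dye (535/590 nm) in HEK293 cells expressing PDE4 endogenously. Compounds tested up to 22.9 uM final; 100 uM RO 20-1724 reference.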

[8] = target: Guanine nucleotide-binding protein G(i) subunit alpha-1 (Homo sapiens) (UniProt P63096); assay: qHTS Assay for Inhibitors of RGS12 GoLoco Motif Activity (Green Fluorophore) (AID 879; active means well fitted curve in the direction sought with a large enough effect; an effect the other way counts as inactive or inconclusive;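 further: 0% = labeled peptide with Gαi1 and full inhibition = labeled peptide alone without protein; negative values mean loss of peptide binding seen as reduced polarization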)
Chain of Guanine nucleotide-binding protein G(i) subunit alpha-1 (Homo sapiens) (P63096 whole entry, looked up): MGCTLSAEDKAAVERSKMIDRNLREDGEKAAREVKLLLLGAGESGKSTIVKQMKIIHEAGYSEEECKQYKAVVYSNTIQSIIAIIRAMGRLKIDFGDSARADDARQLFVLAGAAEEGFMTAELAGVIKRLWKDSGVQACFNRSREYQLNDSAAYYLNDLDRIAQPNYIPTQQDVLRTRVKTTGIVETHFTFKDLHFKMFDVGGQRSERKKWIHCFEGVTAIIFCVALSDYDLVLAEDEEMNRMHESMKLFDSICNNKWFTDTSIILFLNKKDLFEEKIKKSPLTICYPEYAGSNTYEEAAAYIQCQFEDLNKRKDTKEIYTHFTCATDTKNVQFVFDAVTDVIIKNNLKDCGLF
Procedure, shortened: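 Fluorescence polarization assay: 50 nM Gαi1 with 10 nM FITC-labeled RGS12 GoLoco peptide in 10 mM Tris pH 7.5, 150 mM NaCl, 0.1 mM GDP, 0.05% NP40, 10 min at room temperature with compound.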

[9] = target: Muscarinic acetylcholine receptor M1 (Rattus norvegicus) (UniProt P08482); assay: qHTS Assay for Antagonists of Acetylcholine Muscarinic M1 Receptor: Measurement of IP-One Response (AID 944; active means well fitted curve in the direction sought with a large enough effect; an effect the other way counts as inactive or inconclusive; further: nearly all actives have a fitted effect of over 75% in size)
Chain of Muscarinic acetylcholine receptor M1 (Rattus norvegicus) (P08482 whole entry, looked up): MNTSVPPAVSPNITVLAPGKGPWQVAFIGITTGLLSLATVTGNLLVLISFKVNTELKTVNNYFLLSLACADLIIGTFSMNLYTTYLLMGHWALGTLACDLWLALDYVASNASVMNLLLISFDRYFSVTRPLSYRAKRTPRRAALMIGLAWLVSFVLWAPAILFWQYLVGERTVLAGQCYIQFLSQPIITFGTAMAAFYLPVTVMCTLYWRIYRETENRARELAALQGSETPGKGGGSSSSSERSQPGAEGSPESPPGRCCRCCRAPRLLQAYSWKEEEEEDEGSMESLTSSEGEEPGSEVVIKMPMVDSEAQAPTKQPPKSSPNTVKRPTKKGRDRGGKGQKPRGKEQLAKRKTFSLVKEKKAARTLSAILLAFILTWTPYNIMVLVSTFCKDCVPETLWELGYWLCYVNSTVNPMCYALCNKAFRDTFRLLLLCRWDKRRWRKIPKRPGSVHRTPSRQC
Procedure, shortened: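 Steps: plate transfected CHO-M1 cells overnight; add test compound, 10 min; add carbachol (200 nM, EC80) in stimulation buffer with LiCl; incubate 30 min; add labelled IP1 tracer and anti-IP1 antibody in lysis buffer; read HTRF after 10 min.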

[10] = target: Pyruvate kinase (Leishmania mexicana) (UniProt Q27686); assay: qHTS Validation Assay for Inhibitors of Leishmania Mexicana Pyruvate Kinase (AID 945; active means well fitted curve in the direction sought with a large enough effect; an effect the other way counts as inactive or inconclusive;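 further: 0% = DMSO only neutral control wells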)
Chain of Pyruvate kinase (Leishmania mexicana) (Q27686 2-499 E452W): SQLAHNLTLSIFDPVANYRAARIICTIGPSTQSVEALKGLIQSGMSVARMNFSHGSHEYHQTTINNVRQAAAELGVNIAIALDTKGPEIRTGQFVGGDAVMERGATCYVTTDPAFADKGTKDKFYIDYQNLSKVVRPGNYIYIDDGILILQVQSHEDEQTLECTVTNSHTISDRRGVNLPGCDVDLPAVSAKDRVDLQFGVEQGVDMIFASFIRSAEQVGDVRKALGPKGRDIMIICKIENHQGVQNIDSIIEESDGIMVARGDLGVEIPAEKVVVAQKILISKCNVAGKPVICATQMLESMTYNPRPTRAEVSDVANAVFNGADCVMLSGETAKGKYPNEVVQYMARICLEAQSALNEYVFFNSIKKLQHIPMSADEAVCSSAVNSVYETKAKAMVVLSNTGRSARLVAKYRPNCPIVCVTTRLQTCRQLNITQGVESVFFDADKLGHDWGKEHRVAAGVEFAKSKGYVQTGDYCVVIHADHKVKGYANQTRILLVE
Procedure, shortened: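 Substrate mix (0.5 mM PEP, 0.1 mM ADP, 7 mM MgCl2, 50 mM KCl, pH 7.2 imidazole) received compound by pin tool, then 0.2 nM LmPYK E451W. After 1 h at room temperature, PKLight was added and luminescence measured.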

[11] = target: Pyruvate kinase PKM (Homo sapiens) (UniProt P14618); assay: qHTS Assay for Activators of Human Muscle Pyruvate Kinase (AID 954; active means well fitted curve in the direction sought with a large enough effect, not every such curve was filed as active;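 further: 0% = uninhibited enzyme and -100% = no enzyme or full thiadiazolimine inhibition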)
Chain of Pyruvate kinase PKM (Homo sapiens) (P14618 whole entry, looked up): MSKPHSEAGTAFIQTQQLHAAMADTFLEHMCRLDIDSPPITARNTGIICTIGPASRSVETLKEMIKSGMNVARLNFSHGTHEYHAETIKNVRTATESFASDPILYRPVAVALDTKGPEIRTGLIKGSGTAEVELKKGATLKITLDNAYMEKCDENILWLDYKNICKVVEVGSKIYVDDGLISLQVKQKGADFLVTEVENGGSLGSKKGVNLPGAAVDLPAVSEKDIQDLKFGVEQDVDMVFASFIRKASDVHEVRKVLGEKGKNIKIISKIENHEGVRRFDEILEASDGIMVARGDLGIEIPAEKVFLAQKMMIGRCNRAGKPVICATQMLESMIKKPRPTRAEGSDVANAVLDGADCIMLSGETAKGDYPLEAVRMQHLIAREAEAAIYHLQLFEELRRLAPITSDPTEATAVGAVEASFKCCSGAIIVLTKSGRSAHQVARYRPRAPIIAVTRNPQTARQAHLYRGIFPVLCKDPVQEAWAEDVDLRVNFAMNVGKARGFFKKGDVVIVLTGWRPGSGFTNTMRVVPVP
Procedure, shortened: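 Human PKM2 activity is measured as ATP generation, detected by luciferase-coupled luminescence. The enzyme (0.1 nM) acts on 0.5 mM PEP and 0.1 mM ADP for 1 h at ambient temperature; data are normalized to uninhibited and full-inhibition wells.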

[12] = target: Alpha-galactosidase (Coffea arabica) (UniProt Q42656); assay: Counterscreen for Glucocerebrosidase Inhibitors: qHTS Assay for Coffee Bean alpha-Galactosidase at pH 4.5 (AID 957; active means well fitted curve in the direction sought with a large enough effect; an effect the other way counts as inactive or inconclusive;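 further: plate controls were enzyme alone for no effect and no enzyme for full effect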)
Chain of Alpha-galactosidase (Coffea arabica) (Q42656 whole entry, looked up): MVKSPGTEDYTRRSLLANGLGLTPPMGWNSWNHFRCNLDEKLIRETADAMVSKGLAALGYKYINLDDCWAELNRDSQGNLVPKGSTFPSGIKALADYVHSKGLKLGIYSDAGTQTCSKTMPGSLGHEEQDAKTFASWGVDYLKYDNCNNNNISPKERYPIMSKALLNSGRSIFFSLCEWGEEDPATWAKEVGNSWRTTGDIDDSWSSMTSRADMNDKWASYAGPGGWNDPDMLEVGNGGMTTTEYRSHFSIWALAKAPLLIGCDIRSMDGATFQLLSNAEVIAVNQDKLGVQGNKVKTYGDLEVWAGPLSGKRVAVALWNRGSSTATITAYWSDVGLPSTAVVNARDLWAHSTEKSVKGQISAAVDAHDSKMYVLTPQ
Procedure, shortened: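 AC50 values derive from Hill-equation modeling of concentration-response data, normalized to no-enzyme and full-activity controls. The pH 4.5 citrate assay used 2 nM coffee bean enzyme and 80 uM fluorogenic substrate for 20 min.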

[13] = target: Alpha-galactosidase A (Homo sapiens) (UniProt P06280); assay: Counterscreen for Glucocerebrosidase Inhibitors: qHTS Assay for Human alpha-Galactosidase at pH 4.5 (AID 992; active means well fitted curve in the direction sought with a large enough effect; an effect the other way counts as inactive or inconclusive; further: 0% is about no effect)
Chain of Alpha-galactosidase A (Homo sapiens) (P06280 whole entry, looked up): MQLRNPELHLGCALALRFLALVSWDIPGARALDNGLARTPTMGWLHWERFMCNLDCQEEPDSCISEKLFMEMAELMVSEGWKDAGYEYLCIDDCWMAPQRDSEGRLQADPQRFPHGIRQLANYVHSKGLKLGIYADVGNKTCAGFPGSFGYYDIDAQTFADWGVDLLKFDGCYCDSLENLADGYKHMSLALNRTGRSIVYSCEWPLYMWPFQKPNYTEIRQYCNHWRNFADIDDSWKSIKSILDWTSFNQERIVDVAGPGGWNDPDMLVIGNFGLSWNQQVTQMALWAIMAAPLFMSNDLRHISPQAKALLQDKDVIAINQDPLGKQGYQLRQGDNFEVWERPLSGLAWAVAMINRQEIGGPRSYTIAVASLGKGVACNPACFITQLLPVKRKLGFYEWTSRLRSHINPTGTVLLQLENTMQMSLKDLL
Procedure, shortened: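 Quantitative HTS: compounds tested from 0.7 nM up to 77 uM against 2 nM enzyme with 80 uM 4-MU alpha-D-galactopyranoside. The 20 min room-temperature reaction is stopped with 1M NaOH/1M glycine, pH 10.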

[14] = target: alpha-glucosidase (Oryza sativa, rice) (UniProt Q653V4); assay: Counterscreen for Glucocerebrosidase Inhibitors: qHTS Assay for Rice alpha-Glucosidase at pH 5.0 (AID 997; active means well fitted curve in the direction sought with a large enough effect; an effect the other way counts as inactive or inconclusive;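 further: 0% = full activity with enzyme and -100% = basal without enzyme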)
Procedure, shortened: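 Rice alpha-glucosidase (4 nM final) with 400 uM 4-methylumbelliferyl-alpha-D-glucopyranoside in citrate buffer pH 5.0, 20 min at room temperature, stopped at pH 10; fluorescence 365/440 nm, compounds 0.7 nM–77 uM, AC50 from Hill fits.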

[15] = target: Alpha-galactosidase (Coffea arabica) (UniProt Q42656); assay: Counterscreen for Glucocerebrosidase Inhibitors: qHTS Assay for Coffee Bean alpha-Galactosidase at pH 5.9 (AID 998; active means well fitted curve in the direction sought with a large enough effect; an effect the other way counts as inactive or inconclusive;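 further: plate controls were uninhibited enzyme for no effect and no-enzyme basal signal for full effect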)
Procedure, shortened: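 Compounds were titrated from 0.7 nM to 77 uM against green coffee bean alpha-galactosidase (2 nM) using 80 uM fluorogenic 4-methylumbelliferyl substrate. After 20 min at room temperature, reactions were stopped at pH 10 and read by fluorescence.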

COc1ccc(Cn2c(O)c(C=NCCN3CCOCC3)c(=O)[nH]c2=O)cc1
inactive: activity change, negative = inhibition [1] -6.69% | activity change, negative = inhibition [2] -3.63% | outcome [3] | Potency [4] > 20.6 µM

CCCCNC(=O)Nc1ccc(C(O)(C(=O)OC)C(F)(F)F)cc1 (centres undefined)
inactive: activity change, negative = inhibition [1] -12.1% | activity change, negative = inhibition [2] 26.8% | outcome [3] | Potency [4] > 20.6 µM

C[C@H]1CCCC(=O)CCCCCc2cc(O)cc(O)c2C(=O)O1
inactive: activity change, negative = inhibition [1] -29.6% | activity change, negative = inhibition [2] 22.4% | outcome [3] | Potency [4] > 20.6 µM

CN1CCc2nc(SCC(=O)OC(C)(C)C)c(C#N)cc2C1
inactive: activity change, negative = inhibition [1] -5.69% | activity change, negative = inhibition [2] -15.8% | outcome [3] | Potency [4] > 20.6 µM

O=P(c1ccccc1)(c1ccccc1)N1CCCCC1
inactive: activity change, negative = inhibition [1] -9.35% | activity change, negative = inhibition [2] -3.91% | outcome [3] | Potency [4] > 20.6 µM

OC(c1ccc(F)cc1)C(c1ccccc1)N1CCOCC1 (centres undefined)
inactive: activity change, negative = inhibition [1] -21.7% | activity change, negative = inhibition [2] -1.44% | outcome [3] | Potency [4] > 20.6 µM

OC1(c2ccc(F)cc2)CCNC1 (centres undefined)
inactive: activity change, negative = inhibition [1] 7.87% | activity change, negative = inhibition [2] -14.3% | outcome [3] | Potency [4] > 20.6 µM

CCCCOCCCn1c(N)c(C(=O)OC(C)COC)c2nc3ccccc3nc21 (centres undefined)
inactive: activity change, negative = inhibition [1] -11.7% | activity change, negative = inhibition [2] 29.2% | outcome [3] | Potency [4] > 20.6 µM

O=c1c(C=NCCN2CCNCC2)c(O)n(C2CCCCC2)c(=O)n1C1CCCCC1
inactive: activity change, negative = inhibition [1] 4.2% | activity change, negative = inhibition [2] 18.3% | outcome [3] | Potency [4] > 20.6 µM

O=C(c1ccco1)C12CN3CN(CN(C3)C1)C2
inactive: activity change, negative = inhibition [1] 4.87% | activity change, negative = inhibition [2] -11.2% | outcome [3] | Potency [4] > 20.6 µM

C=CCC1(CN2CCCCCC2=O)C(=O)NC(=O)NC1=O
inactive: activity change, negative = inhibition [1] 1.22% | activity change, negative = inhibition [2] 2.02% | outcome [3] | Potency [4] > 20.6 µM

NCC1(c2ccc3c(c2)OCCO3)CCCC1
inactive: activity change, negative = inhibition [1] 3.9% | activity change, negative = inhibition [2] -11.3% | outcome [3] | Potency [4] > 20.6 µM

COC(=O)C(c1ccccc1)N1CCCCCC1 (centres undefined)
inactive: activity change, negative = inhibition [1] 17.9% | activity change, negative = inhibition [2] -19.7% | outcome [3] | Potency [4] > 20.6 µM

CC(C)C(=O)N1CCN(CCN=Cc2c(O)n(C)c(=O)n(C)c2=O)CC1
inactive: activity change, negative = inhibition [1] 10.2% | activity change, negative = inhibition [2] -6.53% | outcome [3] | Potency [4] > 20.6 µM

Nc1ncc(P(=S)(N2CCOCC2)N2CCOCC2)s1
inactive: activity change, negative = inhibition [1] 10.9% | activity change, negative = inhibition [2] 4.78% | outcome [3] | Potency [4] > 20.6 µM

O=[N+]([O-])c1ccc(O[C@H]2O[C@@H](CO)[C@@H](O)[C@@H](O)[C@@H]2F)c([N+](=O)[O-])c1
inactive: activity change, negative = inhibition [1] -3.88% [at 38 µM] | activity change, negative = inhibition [2] 14.6% [at 38 µM] | outcome [3] | Potency [4] > 46 µM | Potency [5] > 46 µM | outcome [6] | outcome [7] | Potency [8] | Potency [9] | Potency [10] | outcome [11] | outcome [12] | outcome [13] | outcome [14] | outcome [15]

CC(=O)[C@@H]1CC[C@@H]2[C@H]3CC[C@H]4C[C@@H](O)CC[C@]4(C)[C@@H]3C(=O)C[C@]21C
inactive: activity change, negative = inhibition [1] -0.27% [at 38 µM] | activity change, negative = inhibition [2] -2.4% [at 38 µM] | outcome [3] | outcome [7]
